These results are taken from PubChem BioAssay (NCATS).

Inconclusive results are not listed. Values without a mark were called inactive. The list shows a part of the results. Calls of active or inactive are those of the source. The call rests on the fitted dose curve; in most records, active means well fitted curve in the direction sought with a large enough effect; inconclusive means small, poorly fitted or top-dose-only effect, or another doubt; inactive means no such curve, though single readings can be large; an effect the other way counts as inactive or inconclusive.

Assay [1] concerns the target Rap guanine nucleotide exchange factor 3 (Homo sapiens) (UniProt O95398). Put plainly: Confirmatory qHTS for antagonist of cAMP-regulated guanine nucleotide exchange factor 3 (EPAC1) (AID 1645880). Further: nearly all actives have a fitted effect of over 55% in size. Further: potency means the concentration at half of the fitted maximal effect.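 On activity, negative = inhibition: plate controls were DMSO only for no effect and full effect of the ATA control for full effect.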 Particulars: EPAC1 Rap1B-BODIPY-GDP exchange, fluorescence; activity, negative = inhibition: at 115 µM (top of the series). A digest of the protocol: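 Nucleotide exchange uses 100 nM EPAC1, 250 nM RAP1B-BODIPY-GDP and 50 uM GDP, with compounds in a concentration-titration series. After 5 min at room temperature, fluorescence (480 nm ex/540 nm em) is read every 5 min for 30 min. Data are normalized to control ATA and DMSO.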

The target is the same in assay [2]. Put plainly: Confirmatory qHTS for agonist of cAMP-regulated guanine nucleotide exchange factor 3 (EPAC1) (AID 1645881). Further: nearly all actives have a fitted effect of over 75% in size. Further: potency means the concentration at half of the fitted maximal effect.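 On activation: EPAC1 catalysed release of BODIPY-GDP from Rap1B seen as fluorescence loss; 100% = effect of cAMP agonist control.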
Assay [3] addresses Rap guanine nucleotide exchange factor 4 (Homo sapiens) (UniProt Q8WZA2). The assay can be described thus: Confirmatory qHTS for agonist of cAMP-regulated guanine nucleotide exchange factor 4 (EPAC2) (AID 1645884).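 Further: nucleotide exchange releases bodipy-GDP from Rap1 and this lowers its fluorescence; nearly all actives have a fitted effect of over 65% in size.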 Further: potency means the concentration at half of the fitted maximal effect. On activation: on the % scale 0 is the no-effect control and ±100 the full control effect.
Assay [4] has the same target. Put plainly: Confirmatory qHTS for antagonist of cAMP-regulated guanine nucleotide exchange factor 4 (EPAC2) (AID 1645885). Further: nearly all actives have a fitted effect of over 25% in size. Further: potency means the concentration at half of the fitted maximal effect.
Assay [5] concerns the target Rap guanine nucleotide exchange factor 3 (Homo sapiens) (UniProt O95398). The assay can be described thus: Counterscreen qHTS for agonist of cAMP-regulated guanine nucleotide exchange factor 3 (EPAC1) (AID 1645889). Further: nearly all actives have a fitted effect of over 40% in size. Further: potency means the concentration at half of the fitted maximal effect. On activation: % of control where 0% means no effect. In short, it runs like this:
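Rap1B–BODIPY-GDP (250 nM) with 50 uM GDP; compounds pin-transferred to 9.74 nM–152 uM final (activator) or from 7.32 nM upwards (inhibitor). Fluorescence Ex/Em 480/540 nm read at 5 and 30 min, then after adding cAMP or buffer, at room temperature.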

Assay [6] addresses Tumor susceptibility gene 101 protein (Homo sapiens) (UniProt Q99816). Put plainly: qHTS Assay for Iinhibitors of HIV-1 Budding by Blocking the Interaction of PTAP/TSG101: Hit Validation (AID 651600). Further: nearly all actives have a fitted effect of over 70% in size. Further: potency means the concentration at half of the fitted maximal effect. In short, it runs like this:
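Fluorescence polarization binding assay: Tsg101 binding domain (10 uM) mixed with compounds and FITC-labeled PTAP peptide (50 nM) in HEPES pH 7.5, 0.15 M NaCl, 0.01% Tween 20, EDTA, TCEP; 20 min at r.t.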

In assay [7] the target is Vitamin D3 receptor (Homo sapiens) (UniProt P11473). Put plainly: qHTS for Inhibitors of the vitamin D receptor (VDR): Hit Validation in Primary Screen (AID 602199). Further: potency means the concentration at half of the fitted maximal effect. Particulars: VDR-coactivator inhibition assay, qHTS confirmation. A digest of the protocol:
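Fluorescence polarization (Ex 620/Em 688 nm) of Alexa 647-SRC2-3 peptide with 800 nM VDR and 5 uM LG19078. Compounds at several concentrations, 2 h at room temperature.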

The nature of assay [8]: qHTS for Inhibitors of the vitamin D receptor (VDR): Hit Validation using a Texas Red Assay (AID 602201). Further: on the % scale 0 is the no-effect control and ±100 the full control effect. A digest of the protocol: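 Fluorescence polarization with 1.5 uM VDR-LBD, LG19078 and 7 nM Texas Red (final). After 2 hours at ambient temperature, read at Ex 595 nm/Em 615 nm.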
Assay [9] deals with Vitamin D3 receptor (Homo sapiens) (UniProt P11473). The assay can be described thus: qHTS for Inhibitors of the vitamin D receptor (VDR): Hit Validation using a Beta-Lactamase Assay (AID 602202). Further: on the % scale 0 is the no-effect control and ±100 the full control effect. In short, it runs like this:
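Stably transfected HEK293 cells expressing VDR-GAL4 DNA-binding domain fusion with UAS-driven beta-lactamase reporter, activated by agonist LG190178; compounds incubated 18 h, then FRET beta-lactam substrate 2 h; cleaved substrate read at 447 nm emission.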

Assay [10] can be described thus: qHTS for Inhibitors of the vitamin D receptor (VDR): Hit Validation using a Cytotoxicity Assay (AID 602204).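 Further: plate controls were DMSO for no effect and high-concentration cycloheximide for full effect; nearly all actives have a fitted effect of over 75% in size.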 A digest of the protocol: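 20,000 cells/well, 4 h settle; add cpds, 18 h; ATP luminescence reagent, 30 min, read. Pos ctrl cycloheximide (high conc), neg ctrl DMSO.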
The target in assay [11] is DNA polymerase eta (Homo sapiens) (UniProt Q9Y253). Put plainly: qHTS for Inhibitors of Polymerase Eta: Confirmatory Assay for Cherry-picked Compounds (AID 720502). Further: potency means the concentration at half of the fitted maximal effect. Particulars: Pol eta primer extension, TAMRA/BHQ fluorescence, 10 min. A digest of the protocol: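 Compounds are preincubated 15 min at room temperature with 10 nM human Pol eta, with buffer-only wells serving as negative control. Adding 50 nM final substrate starts the reaction, and TAMRA fluorescence is read over 10 min.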
Sequence of DNA polymerase eta (Homo sapiens) (Q9Y253 whole entry, looked up): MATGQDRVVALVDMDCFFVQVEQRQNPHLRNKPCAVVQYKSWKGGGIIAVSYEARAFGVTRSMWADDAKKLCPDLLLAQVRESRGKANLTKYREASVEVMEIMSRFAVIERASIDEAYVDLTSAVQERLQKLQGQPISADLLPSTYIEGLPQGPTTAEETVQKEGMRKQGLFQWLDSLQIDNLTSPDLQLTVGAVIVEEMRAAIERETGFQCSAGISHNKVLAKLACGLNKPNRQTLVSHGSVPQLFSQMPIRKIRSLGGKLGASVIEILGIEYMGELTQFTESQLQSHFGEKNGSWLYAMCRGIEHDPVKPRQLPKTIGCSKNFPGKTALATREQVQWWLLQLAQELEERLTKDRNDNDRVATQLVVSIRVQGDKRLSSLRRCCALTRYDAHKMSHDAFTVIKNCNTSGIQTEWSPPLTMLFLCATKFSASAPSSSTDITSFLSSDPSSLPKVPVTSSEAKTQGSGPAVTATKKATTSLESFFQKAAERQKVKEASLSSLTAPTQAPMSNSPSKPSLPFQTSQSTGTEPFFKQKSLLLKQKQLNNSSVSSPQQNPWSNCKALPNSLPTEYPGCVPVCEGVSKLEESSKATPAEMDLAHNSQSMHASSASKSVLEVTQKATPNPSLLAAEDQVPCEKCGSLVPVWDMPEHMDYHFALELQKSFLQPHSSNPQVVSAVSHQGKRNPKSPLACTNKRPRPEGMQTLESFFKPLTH

Sequence of Rap guanine nucleotide exchange factor 4 (Homo sapiens) (Q8WZA2 whole entry, looked up): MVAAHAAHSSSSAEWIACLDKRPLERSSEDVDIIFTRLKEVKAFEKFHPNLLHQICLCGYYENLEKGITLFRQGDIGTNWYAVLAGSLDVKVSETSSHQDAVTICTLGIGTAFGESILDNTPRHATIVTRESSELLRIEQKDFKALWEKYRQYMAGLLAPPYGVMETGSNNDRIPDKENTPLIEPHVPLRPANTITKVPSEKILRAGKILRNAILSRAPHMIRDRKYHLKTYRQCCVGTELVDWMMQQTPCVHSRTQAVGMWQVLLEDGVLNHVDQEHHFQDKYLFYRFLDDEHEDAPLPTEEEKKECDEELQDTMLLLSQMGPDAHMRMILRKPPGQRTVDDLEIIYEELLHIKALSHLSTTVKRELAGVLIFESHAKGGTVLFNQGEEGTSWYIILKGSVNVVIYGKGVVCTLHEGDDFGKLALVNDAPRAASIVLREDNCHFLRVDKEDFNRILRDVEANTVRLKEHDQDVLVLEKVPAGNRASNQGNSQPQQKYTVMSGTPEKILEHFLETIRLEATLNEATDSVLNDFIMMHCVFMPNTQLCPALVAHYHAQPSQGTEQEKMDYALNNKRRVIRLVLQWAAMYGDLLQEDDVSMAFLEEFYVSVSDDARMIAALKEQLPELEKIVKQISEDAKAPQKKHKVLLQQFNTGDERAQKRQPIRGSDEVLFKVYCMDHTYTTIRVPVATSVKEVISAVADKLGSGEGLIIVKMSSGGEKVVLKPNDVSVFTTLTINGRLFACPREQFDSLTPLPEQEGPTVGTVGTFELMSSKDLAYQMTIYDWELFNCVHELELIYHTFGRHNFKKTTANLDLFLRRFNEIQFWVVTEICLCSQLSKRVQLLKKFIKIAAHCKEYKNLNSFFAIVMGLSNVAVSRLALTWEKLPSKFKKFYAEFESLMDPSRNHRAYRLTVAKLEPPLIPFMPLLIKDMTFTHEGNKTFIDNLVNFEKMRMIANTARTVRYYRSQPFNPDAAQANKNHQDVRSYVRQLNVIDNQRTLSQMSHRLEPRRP
Sequence of Rap guanine nucleotide exchange factor 3 (Homo sapiens) (O95398 whole entry, looked up): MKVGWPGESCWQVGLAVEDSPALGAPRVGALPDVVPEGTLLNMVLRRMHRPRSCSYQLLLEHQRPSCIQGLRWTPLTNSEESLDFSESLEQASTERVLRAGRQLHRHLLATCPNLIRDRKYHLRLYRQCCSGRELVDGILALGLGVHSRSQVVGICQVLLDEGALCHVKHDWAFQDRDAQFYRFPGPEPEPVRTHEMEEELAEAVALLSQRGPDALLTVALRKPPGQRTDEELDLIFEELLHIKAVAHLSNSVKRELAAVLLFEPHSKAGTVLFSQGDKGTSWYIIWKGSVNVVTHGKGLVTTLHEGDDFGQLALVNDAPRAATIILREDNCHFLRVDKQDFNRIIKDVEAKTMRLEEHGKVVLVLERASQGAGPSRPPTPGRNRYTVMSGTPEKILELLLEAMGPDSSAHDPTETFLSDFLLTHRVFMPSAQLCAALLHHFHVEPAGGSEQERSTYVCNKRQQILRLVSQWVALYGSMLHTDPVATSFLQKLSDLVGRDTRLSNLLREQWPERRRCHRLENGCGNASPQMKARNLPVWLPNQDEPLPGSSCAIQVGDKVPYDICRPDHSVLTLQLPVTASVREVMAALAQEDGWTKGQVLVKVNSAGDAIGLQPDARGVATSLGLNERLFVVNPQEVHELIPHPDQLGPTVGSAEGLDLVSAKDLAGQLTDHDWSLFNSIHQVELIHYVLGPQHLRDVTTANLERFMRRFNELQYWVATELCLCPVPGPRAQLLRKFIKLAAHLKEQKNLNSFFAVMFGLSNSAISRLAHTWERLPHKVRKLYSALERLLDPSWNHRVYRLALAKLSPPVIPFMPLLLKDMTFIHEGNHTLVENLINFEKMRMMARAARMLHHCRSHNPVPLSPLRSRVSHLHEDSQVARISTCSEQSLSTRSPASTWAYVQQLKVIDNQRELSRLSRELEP
Sequence of Tumor susceptibility gene 101 protein (Homo sapiens) (Q99816 whole entry, looked up, the tested form may be a part): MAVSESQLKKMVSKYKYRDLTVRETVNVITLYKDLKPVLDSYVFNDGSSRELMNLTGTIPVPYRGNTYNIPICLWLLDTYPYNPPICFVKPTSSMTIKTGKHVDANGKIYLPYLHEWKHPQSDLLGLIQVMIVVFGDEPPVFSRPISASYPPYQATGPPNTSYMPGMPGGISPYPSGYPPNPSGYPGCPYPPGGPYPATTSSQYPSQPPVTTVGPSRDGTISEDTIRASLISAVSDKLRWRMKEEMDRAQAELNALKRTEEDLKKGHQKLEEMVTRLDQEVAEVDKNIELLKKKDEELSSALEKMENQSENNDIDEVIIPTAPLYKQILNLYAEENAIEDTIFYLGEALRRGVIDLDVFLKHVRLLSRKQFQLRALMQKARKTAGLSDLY
Sequence of Vitamin D3 receptor (Homo sapiens) (P11473 whole entry, looked up, the tested form may be a part): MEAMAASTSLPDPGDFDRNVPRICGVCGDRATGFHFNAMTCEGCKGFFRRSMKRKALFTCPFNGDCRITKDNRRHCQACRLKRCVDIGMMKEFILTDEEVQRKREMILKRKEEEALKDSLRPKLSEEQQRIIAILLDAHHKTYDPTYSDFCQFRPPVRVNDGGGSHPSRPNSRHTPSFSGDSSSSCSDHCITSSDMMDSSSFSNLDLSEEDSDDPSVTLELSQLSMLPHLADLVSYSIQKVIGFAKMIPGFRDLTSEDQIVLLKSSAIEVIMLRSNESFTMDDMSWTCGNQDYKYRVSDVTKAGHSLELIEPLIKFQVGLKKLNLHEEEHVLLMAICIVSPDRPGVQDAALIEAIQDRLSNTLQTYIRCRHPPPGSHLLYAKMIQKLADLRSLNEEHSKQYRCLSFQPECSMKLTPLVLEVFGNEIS

Take `CCn1cc(SCC(=O)NCc2ccc3c(c2)OCO3)c2ccccc21`: the Potency entry in assay [1], in assay [2] and in [4] was “inactive” throughout. In addition, the activation is 0% [at 17.1 µM, percent relative to cAMP agonist control] in assay [3] and 20.3% [at 30.8 µM] in [5].

Turning to `Cc1nc(Nc2ccc(S(=O)(=O)N3CCCCC3C)cc2)c2nnn(Cc3ccccc3)c2n1` (configuration not stated), the Potency entry in assay [6], in assay [1], in assay [2], in [3], in [4] and in [5] was “inactive” in each case.

For the compound `O=S(=O)(Nc1nc2ccccc2nc1Nc1cccc(S(=O)(=O)N2CCCCC2)c1)c1ccccc1`, the Potency in assay [1] was 56.2 µM (active). Also, the Potency entry in assay [2] and in [4] was “inactive” each time. The activation is 6.04% [at 17.1 µM, percent relative to cAMP agonist control] in [3] and 25.8% [at 30.8 µM] in assay [5].

Consider `CC(=O)/C(C#N)=C1\NC(=O)C(Cc2cc(Cl)ccc2Cl)S1` (configuration not stated), for which the Potency in assay [1] was 44.7 µM (active). For the same compound, the Potency result in assay [2] and in assay [4] was “inactive” throughout. Besides, the activation in assay [3] was 4.95% [at 17.1 µM, percent relative to cAMP agonist control]; in assay [5] it was 2.87% [at 30.8 µM].

`COc1ccc(C2CCc3cc4c(cc3C2=NO)OCO4)cc1OC` (configuration not stated): the Potency result in assay [1], in assay [2] and in assay [4] was “inactive” each time. Moreover, the activation was 6.77% [at 17.1 µM, percent relative to cAMP agonist control] in assay [3] and 14.5% [at 30.8 µM] in assay [5].

In the case of `Nc1ncc(Br)cc1S(=O)(=O)Nc1cc(C(F)(F)F)cc(C(F)(F)F)c1`, in assay [1], the Potency is 75.7 µM (active). In addition, the Potency result in [2], in [3], in [4] and in assay [5] was “inactive” each time.

Take `Cc1ccc(CNC(=O)c2ccc3c(c2)nc(C)n3-c2cccc(F)c2)cc1`: the Potency entry in assay [1], in [2], in assay [3], in assay [4] and in [5] was “inactive” throughout.

For the compound `Cc1cc2ccccn2c1C(=O)c1cccc(F)c1`, the Potency result in assay [1], in [2], in assay [3], in assay [4] and in [5] was “inactive” throughout.

On to `O=CN(c1ccccc1)c1ccc2ccccc2c1`, for which the Potency result in assay [1], in [2] and in assay [4] was “inactive” each time. Moreover, the activation was 1.36% [at 17.1 µM, percent relative to cAMP agonist control] in [3] and 4.55% [at 30.8 µM] in assay [5].

Take `CC(C)(C)c1c(Cl)c(O)c(-c2ccccc2)c(=O)n1-c1ccccc1`: the Potency in [1] was 23.9 µM (active). For the same compound, the Potency entry in assay [2], in assay [3], in assay [4] and in assay [5] was “inactive” each time.

In the case of `CCCCn1c(CNC(=O)C23CC4CC(CC(C4)C2)C3)nnc1SCC(=O)Nc1ccc(F)cc1`, the Potency entry in assay [1], in [2], in [3] and in assay [5] was “inactive” in each case. The outcome in assay [4] is “inactive [at 12.7 µM]”.

For the compound `CCOc1cc(/C=C(\C#N)C(=O)Nc2cccc(C(=O)O)c2)cc(Br)c1OC(=O)c1ccc(OC)cc1`, the results for the Potency in assay [1] and in [4] were 42.6 µM (active) and 12 µM (active), respectively. For the same compound, the Potency entry in assay [2], in assay [3] and in [5] was “inactive” throughout.

As to `CC1(Cc2ccccc2OC(F)(F)F)C(=O)Nc2ccc(-c3ccsc3)cc21` (configuration not stated), the Potency in assay [1] was 42.6 µM (active); in assay [4], 33.8 µM (active). Moreover, the Potency entry in [2], in assay [3] and in assay [5] was “inactive” throughout.

Consider `c1cncc(-c2nc(NCCCN3CCOCC3)c3c4c(sc3n2)CCC4)c1`, for which the Potency result in [1], in [2], in [3], in assay [4] and in assay [5] was “inactive” each time.

Regarding `O=C(CSc1nnnn1-c1ccccc1)Nc1ccc(Cl)cn1`, the Potency entry in [1], in assay [2], in [3], in assay [4] and in [5] was “inactive” in each case.

Regarding `Cc1cc(C)n(CCOc2ccc(Br)cc2)n1`, the Potency result in assay [1], in assay [2] and in assay [4] was “inactive” throughout. Also, the activation in assay [3] was 1.04% [at 17.1 µM, percent relative to cAMP agonist control]; in [5], 4.02% [at 30.8 µM].

As for `CCN(CC)c1ccc2cc(C(C)=O)c(=O)oc2c1`, the Potency result in assay [1] and in assay [4] was “inactive” in each case. In addition, the Potency in assay [2] is 89.1 µM (active); in assay [3] it was 100 µM (active); in [5], 50.1 µM (active).

Consider `CCC1=NN(C(=O)c2ccc(Br)cc2)C(O)(c2ccccc2)C1` (configuration not stated), for which the Potency entry in assay [1], in [2] and in [4] was “inactive” in each case. In addition, the activation in assay [3] was 2.89% [at 17.1 µM, percent relative to cAMP agonist control]; in [5], 19.8% [at 30.8 µM].

With `O=C1C(Cc2ccccc2)SC(=Nc2ccccc2)N1c1ccccc1` (configuration not stated), the Potency entry in [1], in assay [2] and in assay [4] was “inactive” throughout. Also, the activation in assay [3] was 1.92% [at 17.1 µM, percent relative to cAMP agonist control]; in assay [5], 18.1% [at 30.8 µM].

For the compound `COc1cc(OC)c(-c2c3cc(O)c(=O)cc-3oc3cc(O)c(O)cc23)cc1OC`, the Potency result in assay [1] and in assay [4] was “inactive” throughout. Further, the Potency in assay [2] was 89.1 µM (active); in [3] it was 100 µM (active); in assay [5], 70.8 µM (active).

For the compound `COc1ccc(N2CCN(CCCNC(=O)c3ccc4nc(CCc5ccccc5)oc4c3)CC2)cc1`, the Potency entry in assay [1], in assay [2], in assay [3], in assay [4] and in [5] was “inactive” in each case.

`Cc1ccc([N+](=O)[O-])cc1S(=O)(=O)N1CCC(C)CC1`: the Potency result in [1], in [2], in [3], in [4] and in assay [5] was “inactive” throughout.

Take `O=C(O)c1ccc2c(c1)C(=O)N(c1ccc(/C=C/C(=O)c3ccccc3)cc1)C2=O`: the Potency was 10.6 µM (active) in [7], 33.8 µM (active) in [11] and 39.8 µM (active) in [1]. Also, the Potency entry in [8], in assay [9], in [10], in assay [2] and in [4] was “inactive” throughout. The activation in assay [3] was 5.43% [at 17.1 µM, percent relative to cAMP agonist control]; in assay [5], 8.33% [at 30.8 µM].

Take `CCN1CCc2c(sc(NC(=O)c3ccc(S(=O)(=O)N4CCCCCC4)cc3)c2C(=O)NC)C1`: the Potency result in assay [1], in assay [2], in [3], in assay [4] and in [5] was “inactive” throughout.

Turning to `O=C1c2cccc3c(O)ccc(c23)C(=O)N1Cc1ccccc1`, the Potency in [6] was 2.59 µM (active); in [2] it was 89.1 µM (active); in [3], 100 µM (active); in assay [4], 75.7 µM (active); in [5], 39.8 µM (active). The Potency result in assay [1] was “inactive”.
